From PubChem BioAssay AID1851 (National Center for Advancing Translational Sciences (NCATS), 2009)
Where “and” joins values, the source holds several entries; their conditions need not be identical. Identical values can stand only once. The campaign covered roughly 16,000 compounds. About 5,700 (36%) were called active. Another 24% or so got no clear call; they are omitted. Calls come from the whole dose curve; as a rule, active = well fitted curve in the direction sought with a large enough effect; inconclusive = small, poorly fitted or top-dose-only effect, or effect the other way; inactive = no such curve, though single readings can be large or run the other way. The list shows a part of the results. Peptide text beside a SMILES is read from it.

The compounds below were run against Cytochrome P450 1A2 (Homo sapiens) (UniProt P05177) (assay: Cytochrome panel assay with activity outcomes). Settings: recombinant CYP, pro-luciferin dealkylation, luminescence, p450-cyp1a2; series mostly up to 57.1 µM; activity, negative = inhibition: at the top concentration.
Chain of Cytochrome P450 1A2 (Homo sapiens) (P05177 whole entry, looked up): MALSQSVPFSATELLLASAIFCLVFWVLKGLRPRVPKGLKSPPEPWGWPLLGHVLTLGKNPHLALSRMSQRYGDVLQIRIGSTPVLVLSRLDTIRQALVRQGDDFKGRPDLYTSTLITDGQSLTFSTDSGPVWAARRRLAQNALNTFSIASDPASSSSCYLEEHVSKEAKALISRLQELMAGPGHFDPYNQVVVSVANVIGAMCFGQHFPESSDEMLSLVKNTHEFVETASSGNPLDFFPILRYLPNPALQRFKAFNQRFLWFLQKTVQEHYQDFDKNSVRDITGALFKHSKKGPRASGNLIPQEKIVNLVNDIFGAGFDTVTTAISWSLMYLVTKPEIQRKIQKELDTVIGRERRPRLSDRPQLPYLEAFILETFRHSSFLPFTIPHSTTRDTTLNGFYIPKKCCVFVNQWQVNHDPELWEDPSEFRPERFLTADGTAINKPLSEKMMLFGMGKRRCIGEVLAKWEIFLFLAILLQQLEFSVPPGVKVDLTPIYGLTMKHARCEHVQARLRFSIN
% is set by controls: 0 for no effect and ±100 for the full control effect.

activity, negative = inhibition, inactive:
C[N+]1(CCC[N+]2(C)C[C@H]3[C@H](C2)[C@H]2C=C[C@@H]3CC2)CCOCC1 (stereo not given in full) -11% [at 11.4 µM], Cc1nc(SCC(=O)Nc2c(C)nn(C)c2C)c2cnn(-c3ccccc3)c2n1 -21.6%, COc1ccc(Cc2nnc(NC(=O)Cn3cnc4c3c(=O)n(C)c(=O)n4C)s2)cc1OC 2.87%, O=C(NC(Cc1ccccc1)C(=O)O)/C(=C\c1ccco1)NC(=O)c1ccc(Br)cc1 (stereo not given) -18.5%, CC(C)=CCC/C(C)=C/CO/N=C1/[C@H]2O[C@@H]2[C@@H](O)[C@H]2[C@H]1CCn1c(=O)n(Cc3cc4c(cc3Cl)OCO4)c(=O)n12 -2.22% [at 11.4 µM], Cc1nc(SCC(=O)Nc2ccc(N3CCOCC3)cc2)nc(C)c1C -16.3%, Fc1ccc(-c2[nH]ncc2-c2nnnn2-c2ccccc2)c(F)c1 -19%, O=C(O)C[n+]1ccccc1 -7.86% [at 11.4 µM], Cc1noc(C)c1C(=O)N1CCC2(CCCN(c3ccccc3)C2)CC1 4.79%, CC1(C)SC(=S)N(Cc2ccc3c(c2)OCO3)C1N(O)C(=O)NC1CCCCC1 (stereo not given) -27.1%, CCC(=O)NC(Nc1sc2c(c1C(=O)OC)CCCC2)(C(F)(F)F)C(F)(F)F -5.11%, C[C@@H]1C[C@@H]2[C@H]3CCC4=CC(=O)C=C[C@]4(C)[C@]3(Cl)[C@@H](O)C[C@@]2(C)[C@@]1(O)C(=O)CO -1%, C/C(CCN1CCCc2nc(C)c(C)cc21)=N\OC[C@@H](C)[C@H](OCc1ccccc1)C(C)C -3.05% [at 11.4 µM], Cc1cc(N=Cc2c(CO)cnc(C)c2O)c(N=Cc2c(CO)cnc(C)c2O)cc1C.[Zn] -10.4% [at 2.29 µM], CC[N+](CC)(CC)CC 11.2%, Cc1noc(NS(=O)(=O)c2cccc3c(N(C)C)cccc23)c1C -11.1%, CO[C@]1(NC(=O)[C@H](C(=O)O)c2ccc(O)cc2)C(=O)N2C(C(=O)O)=C(CSc3nnnn3C)CO[C@H]21 -1.45% [at 25.6 µM], CC(C)N(Cc1ccccc1)S(=O)(=O)c1n[nH]c(C(C)(C)C)n1 2.16% [at 11.4 µM], COc1cccc(Cn2c(=O)c(-c3ccccc3)nc3cnc(N4CCN(C)CC4)nc32)c1 -20.3%, Cn1c(=O)cc(SCC(=O)NCCCN2CCOCC2)c2ccc(Cl)cc21 -14.7%, COC(=O)[C@@H]1CC[C@H](C)[C@@H](c2ccc(C)cc2)N1C(=O)c1ccc(/C=N\O[C@@H](C)c2cn([C@H](CO)Cc3ccccc3)nn2)cc1 -8.03% [at 11.4 µM] and -18.7% [at 11.4 µM], CC(C)(C)c1ccc(C(=O)N2CCC(C(=O)NCCC3=CCCCC3)CC2)cc1 -2.75%, CNC(=O)c1nnn(Cc2ccccc2)c1NC(=O)C(F)(F)F -22.4%, CC(C)CO/N=C1/C[C@@H](O)[C@@H](O)[C@@H]2[C@@H]3C(=O)N([C@@H](C)c4ccccc4)C(=O)[C@H]3CC[C@@H]12 -9.02% [at 11.4 µM], O=C(Nc1cccc(F)c1)N1CC[C@@]2(CCCN(C(=O)c3cnccn3)C2)C1 -11.2%, CC(C)NC(=O)N1CCCC2(CCN(C(=O)c3cccn3C)CC2)C1 -12.4%

AC50, active:
COCC(=O)N1CCC2(CC1)CN(C(=O)Nc1ccccc1)C2 12600 nM, Nc1cc(-c2ccncc2)c[nH]c1=O 15800 nM, C=CCSc1nc(NC)c2sccc2n1 1000 nM, Cc1ccc(C)c(-c2cc(C(=O)Nc3nccs3)c3ccccc3n2)c1 891 nM, CS(=O)(=O)c1ccc(-c2cc(Br)sc2-c2ccc(F)cc2)cc1 398 nM, CN(C)c1ncnc2ccc(-c3ccccc3C#N)cc12 398 nM, CCOC(=O)c1c(-c2ccccc2)nc2ccc(Cl)cn12 2510 nM, Cn1c(=O)cc(OCCCC(=O)Nc2cccnc2)c2ccccc21 2000 nM, COc1ccc(C(=O)/C=C(/C)N(C)C)cc1 3550 nM, CCN(c1nc(N)c(C(=O)N=C(N)N)nc1Cl)C(C)C 2000 nM, COCCNc1ncnc2ccc(-c3cccnc3)cc12 200 nM, COc1ccc(NC(=O)Cn2cccc2)c(OC)c1 5010 nM, Nc1ccc(-c2nc3c(Cl)c(N)ccc3[nH]2)cc1 794 nM, O=C1Nc2ccccc2Nc2ncccc21 2240 nM, COc1cccc(CC(C(=O)Nc2cc(C)ccc2C)c2nn[nH]n2)c1OC (stereo not given) 3160 nM, CCOc1ccc(NC(=O)c2oc3ccccc3c2NC(=O)CC)cc1 2000 nM, O=C(c1c(O)c2ccc(Cl)cc2[nH]c1=O)C1CC1 79.4 nM, CN(C)c1ccc(-c2cncnc2NCCN2CCOCC2)cc1 15800 nM, COCCn1c(=O)c(CCc2ccccc2)nc2cnc(OC)nc21 10000 nM, COc1cccc(Nc2ncc3ncc(=O)n(C4CC4)c3n2)c1 631 nM, COCCNc1ncnc2ccc(-c3cccc(OC)c3)cc12 794 nM, CC(C)[C@H](N)c1nnc(SC/C=C/c2ccccc2)o1 631 nM, CC(=O)NCCNc1ncncc1-c1ccc(N(C)C)cc1 6310 nM, CCOC(=O)C1=C(N)Oc2ccc(Br)cc2[C@@H]1[C@@H](C#N)C(=O)OCC 251 nM, N#C/C(=C\c1ccc(Cl)cc1)c1nc2ncccc2[nH]1 2000 nM, N#Cc1nc(COc2ccccc2Cl)oc1NCc1ccco1 14100 nM, CCOC(=O)c1c(C)n(C)c2ccc(OC(=O)c3ccco3)cc12 355 nM, Nc1c(C(=O)NCc2ccccc2)sc2nc3c(cc12)C(=O)CCC3 20000 nM, CN(Cc1ccco1)c1ncncc1-c1ccc2c(c1)OCO2 200 nM, COCCNc1nc(-c2ccc(C(=O)N(C)C)cc2)nc2ccccc12 20000 nM

AC50, inactive:
COc1ccc(NC(=O)COc2ccc(CNCCCN3CCOCC3)cc2OC)cc1, CC(=O)N[C@@H](CC(=O)O)C(=O)N[C@@H](CCC(=O)O)C(=O)O (Ac-Asp-Glu-OH), CC(=O)NC(C)C(c1cccs1)N1CCN(c2ccccc2)CC1 (stereo not given), Cn1c(SCC(=O)NC2CC2)nnc1-c1cccc(NC(=O)c2ccccc2F)c1
